# Test results: publication PMC5540273 (PLoS ONE, 2017)
# System: ITK
# Settings: concentration: 1 μM,replicates: in singlicate; n = 1
# 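Also: KINOMEscan kinase panel screen.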
row,SMILES,%Inh [%]
1,Cn1ccc2ncnc(Oc3ccc(NC(=O)Nc4cnn(C(C)(C)C)c4)c(Cl)c3)c21,2
2,COc1cc2ncn(-c3cc(OCC4CCCCC4)c(C(N)=O)s3)c2cc1OC [GSK204559],13
3,COc1cccc(CNC(=O)NC2CCN(c3ccnc(Nc4cc(OC)c(OC)c(OC)c4)n3)C2)c1 (stereo not shown) [GSK1379765],20
4,Cn1ccc2ncnc(Oc3ccc(NC(=O)Nc4cccc(C(F)(F)F)c4)c(F)c3)c21,3
5,CNC(=O)c1ccccc1Nc1nc(Nc2cccc(CS(C)(=O)=O)c2)ncc1C.O=CO [GSK1520489],100
6,C[C@@H](Oc1cc(-n2cnc3cc(-c4cnn(C)c4)ccc32)sc1C(N)=O)c1ccccc1Cl [GSK580432],23
7,COc1cc(Nc2nccc(N3CCC(NC(=O)c4cccc(C#N)c4)C3)n2)cc(OC)c1OC (stereo not shown) [GSK1379751],0
8,Cc1ccn2nc(-c3ccc(F)cc3)c(-c3ccncc3)c2c1.Cl [GW457859],0
9,CN1CCN(CCNc2nc3cc(Oc4ccc(NC(=O)Nc5cc(C(F)(F)F)ccc5F)cc4)ccc3[nH]2)CC1.Cl.Cl [GW768504],0
10,NC(=O)c1ccc(-c2cc3ncnc(SCC(=O)O)c3s2)cc1,0
11,CC(=O)c1c(-c2ccncc2)[nH]c(-c2ccncc2)c1C [GW493036],13
12,O=C(Nc1cccc(C(F)(F)F)c1)c1cccc(Oc2ccc3nccn3n2)c1,21
13,CC(=O)Nc1nc2cnc(Nc3cc(NC(=O)c4cccc(CC(C)(C)C#N)c4)ccc3C)nc2s1,0
